# In the supplement of paper PMC13380429:
# Counter-ions that a name gives are not always drawn.
# Columns and labels:
# [1] = test system: Vero E6 infected with SARS-CoV-2; assay: morphology score (similarity to uninfected cells); higher = more like uninfected cells; settings: 24 h
# [2] = test system: Vero E6 infected with SARS-CoV-2; assay: SARS-CoV-2 infection rate relative to infected DMSO; higher = more infection, active = 60 or less; settings: 24 h
SMILES,morphology score [1],SARS-CoV-2 infection rate [2]
NCC(=O)CCC(=O)O [5-aminolevulinic-acid] (10 µM),0.0459,113% (inactive)
OC[C@@H](O)[C@@H](O)[C@H](O)[C@@H](O)CO [sorbitol] (10 µM),-0.0534,110% (inactive)
Cc1cccc(C)c1NC(=O)c1ccccc1C(=O)O [ftaxilide] (10 µM),-0.12,106% (inactive)
COC[C@H]1OC(=O)c2coc3c2[C@@]1(C)C1=C(C3=O)[C@@H]2CCC(=O)[C@@]2(C)C[C@H]1OC(C)=O [wortmannin] (0.833333 µM),0.26,79.5% (inactive)
O=C(CCCCCCCn1cc(-c2cccnc2)nn1)Nc1ccccc1-c1ccccc1 (0.833333 µM),-0.143,114% (inactive)
CCCCN1CCC(CCC(=O)c2cc(Cl)c(N)cc2OC)CC1 (10 µM),0.237,95% (inactive)
O=C(Nc1ccc(F)cc1)N1CCc2ccccc2[C@@H]1c1ccc(C(F)(F)F)cc1 (10 µM),0.195,87% (inactive)
c1cc(OCCN2CCCCC2)cc(-c2n[nH]c3ccc(-c4nnc[nH]4)cc23)c1 (10 µM),0.363,94.5% (inactive)
CCN1C(C)(C)CC(Oc2ccc(C(=O)Nc3ccc(NC(=O)Nc4cc(C(C)(C)C)on4)cc3)nc2)CC1(C)C (10 µM),-0.0181,101% (inactive)
CN1CCC(c2c[nH]c3ccc(O)cc23)CC1 (10 µM),0.214,101% (inactive)
O=C1NCCN1CCN1CCC(c2cn(-c3ccc(F)cc3)c3ccc(Cl)cc23)CC1 [sertindole] (0.833333 µM),-0.0791,106% (inactive)
CCCS(=O)(=O)Nc1ccc(F)c(C(=O)c2c[nH]c3ncc(-c4ccc(Cl)cc4)cc23)c1F [vemurafenib] (10 µM),0.25,85.5% (inactive)
Oc1c(Cl)cc(Cl)c2cccnc12 [chloroxine] (10 µM),-0.0551,98.5% (inactive)
CC1(C)O[C@@H]2[C@@H](CO[C@@]3(COS(N)(=O)=O)OC(C)(C)O[C@@H]23)O1 [topiramate] (10 µM),0.00625,102% (inactive)
CC(C)C(=O)OC[C@H]1O[C@@H](n2ccc(N)nc2=O)[C@](C)(F)[C@@H]1OC(=O)C(C)C [mericitabine] (10 µM),0.0222,102% (inactive)
O=C(O)CCCCCCCC(=O)O [azelaic-acid] (10 µM),0.0279,104% (inactive)
CN(C)c1cccc(-c2c3c(=O)n(-c4ccccc4Cl)[nH]c3cc(=O)n2C)c1 (10 µM),0.165,112% (inactive)
CN(CCOc1ccc(NS(C)(=O)=O)cc1)CCc1ccc(NS(C)(=O)=O)cc1 [dofetilide] (10 µM),0.059,112% (inactive)
Cc1cccc(C)c1OCC(C)N (stereo not given) [mexiletine] (10 µM),-0.0725,112% (inactive)
CN(CCOc1ccc(-c2ccc3c(c2)OCO3)cc1C(C)(C)C)CC(=O)O (10 µM),-0.0713,102% (inactive)

SMILES,morphology score [1],SARS-CoV-2 infection rate [2]
COc1cc(C)c(/C=C/C(C)=C/C=C/C(C)=C/C(=O)O)c(C)c1C [acitretin] (10 µM),-0.0971,116% (inactive)
CCCCCCc1ccc(O)cc1O [hexylresorcinol] (10 µM),0.199,88% (inactive)
CCOc1ccc(NC(C)=O)cc1 [phenacetin] (10 µM),-0.129,116% (inactive)
O=C(O)[C@@H]1C[C@@H](C2CCCCC2)CN1C(=O)CP(=O)(O)CCCCc1ccccc1 [fosinoprilat] (10 µM),0.0775,100% (inactive)
C=C[C@@](C)(/C=C/c1ccc(O)cc1)CCC=C(C)C [bakuchiol] (10 µM),-0.328,114% (inactive)
CC(C)(C=O)Cc1cc(C(C)(C)C)c(O)c(C(C)(C)C)c1 (10 µM),0.0771,94% (inactive)
COC(=O)[C@@]12OC[C@]34[C@H]([C@@H](O)[C@@H]1O)[C@@]1(C)CC(=O)C(O)=C(C)[C@@H]1C[C@H]3OC(=O)[C@H](OC(=O)/C=C(\C)C(C)C)[C@@H]24 [bruceantin] (0.833333 µM),-0.0265,109% (inactive)
COc1cccc2c1C(=O)c1c(O)c3c(c(O)c1C2=O)C[C@@](O)(C(=O)CO)C[C@@H]3O[C@H]1C[C@H](N)[C@@H](O)[C@H](C)O1 [Epirubicin Hydrochloride] (10 µM),-0.016,108% (inactive)
O=C1CCC2CCC(=O)N12 [rolziracetam] (10 µM),-0.0425,106% (inactive)
Cn1cc(C(=O)C(=O)N[C@H]2CN3CCC2CC3)c2ccccc21 (10 µM),0.181,97.5% (inactive)
CCS(=O)(=O)N(C)[C@@H]1c2cc(C#N)ccc2OC(C)(C)[C@H]1O.CCS(=O)(=O)N(C)[C@H]1c2cc(C#N)ccc2OC(C)(C)[C@@H]1O (racemic) [chromanol-(+/-)] (10 µM),0.241,98.5% (inactive)
CNC(=O)c1c(I)c(NC(C)=O)c(I)c(C(=O)O)c1I [iothalamic-acid-d3] (10 µM),0.143,104% (inactive)
C[C@@H]1C[C@H]2[C@@H]3C[C@H](F)C4=CC(=O)C=C[C@]4(C)[C@@]3(F)[C@@H](O)C[C@]2(C)[C@@]1(O)C(=O)CO [flumethasone] (10 µM),-0.0494,110% (inactive)
CCOC(=O)n1ccn(C)c1=S [carbimazole] (10 µM),0.159,99% (inactive)
NC[C@H]1O[C@H](O[C@H]2[C@H](O)[C@@H](O[C@H]3O[C@H](CO)[C@@H](O)[C@H](N)[C@H]3O)[C@H](N)C[C@@H]2N)[C@H](O)[C@@H](O)[C@@H]1O [kanamycin] (10 µM),0.227,100% (inactive)
COc1ccc(-c2coc3cc(O)cc(O)c3c2=O)cc1 [4-methylgenistein] (10 µM),0.139,103% (inactive)
CC(=O)/N=c1/[nH]c(C)c(-c2ccc(Cl)c(S(=O)(=O)NCCO)c2)s1 (0.833333 µM),0.335,104% (inactive)
CC(C(=O)O)c1ccc2c(c1)[nH]c1ccc(Cl)cc12 (stereo not given) [carprofen] (10 µM),-0.0165,108% (inactive)
CC(C)(C)NC(=O)[C@@H](c1cccnc1)N(C(=O)c1ccco1)c1ccc(C(C)(C)C)cc1 (10 µM),0.333,83% (inactive)
C[C@@H](c1nc(-c2ccc(C#N)cc2)cs1)[C@](O)(Cn1cncn1)c1ccc(F)cc1F [ravuconazole] (10 µM),0.0292,107% (inactive)

SMILES,morphology score [1],SARS-CoV-2 infection rate [2]
C[N+](C)(C)NCCC(=O)O [meldonium] (10 µM),0.253,88.5% (inactive)
CN[C@@H](C)[C@H](O)c1ccccc1 [ephedrine] (10 µM),-0.038,106% (inactive)
Cc1cc(NS(=O)(=O)c2ccc(N)cc2)no1 [sulfamethoxazole] (10 µM),0.128,94.5% (inactive)
O=C1CN2Cc3c(ccc(Cl)c3Cl)N=C2N1 [anagrelide] (10 µM),0.142,112% (inactive)
C=CCN1C[C@H](C(=O)N(CCCN(C)C)C(=O)NCC)C[C@@H]2c3cccc4[nH]cc(c34)C[C@H]21 [cabergoline] (10 µM),0.0903,104% (inactive)
Cc1ccc(NC(=O)c2ccc(CN3CCN(C)CC3)cc2)cc1Nc1nccc(-c2cccnc2)n1 [imatinib] (10 µM),0.738,37% (active)
Cc1ccccc1C(OCCN(C)C)c1ccccc1 (stereo not given) [orphenadrine] (10 µM),0.316,87% (inactive)
CC1=NN=C(c2ccc(N)cc2)c2cc3c(cc2C1)OCO3 (10 µM),-0.0987,112% (inactive)
O[C@H]1[C@H]2[C@H](O)CCCN2C[C@H]1O [swainsonine] (10 µM),-0.0751,97% (inactive)
CC(CNC1CCCCC1)OC(=O)c1ccccc1 (stereo not given) [hexylcaine] (10 µM),-0.0327,112% (inactive)
CCc1cc(O)c(Oc2ccc(C(N)=O)cc2F)cc1F (10 µM),0.0909,95.5% (inactive)
CC(=O)CC(c1ccccc1)c1c(O)c2ccccc2oc1=O (stereo not given) [warfarin] (10 µM),-0.0329,106% (inactive)
CN(C)C(=O)CCSC(SCCC(=O)O)c1cccc(/C=C/c2ccc3ccc(Cl)cc3n2)c1 (stereo not given) (10 µM),0.011,108% (inactive)
CCCC(=O)O[C@]1(C(=O)CO)CC[C@H]2[C@@H]3CCC4=CC(=O)CC[C@]4(C)[C@H]3[C@@H](O)C[C@@]21C [hydrocortisone-butyrate] (10 µM),-0.0651,102% (inactive)
CC(=O)c1ccc2c(c1)N(CCCN1CCN(CCO)CC1)c1ccccc1S2 [acetophenazine] (10 µM),0.201,96.5% (inactive)
CC(=O)OCC1=C(C(=O)O)N2C(=O)[C@@H](NC(=O)CSc3ccncc3)[C@H]2SC1 [cephapirin] (10 µM),-0.142,93.5% (inactive)
O=C(O)/C=C/c1ccc(Cn2ccnc2)cc1 [ozagrel] (10 µM),0.12,92% (inactive)
O=C1[C@H](Cc2ccc(O)cc2)N2C(=O)CCN(C(=O)NCc3ccccc3)[C@H]2CN1Cc1cccc2ccccc12 (10 µM),0.0761,93% (inactive)
Oc1ccc2c3c1O[C@H]1c4c(c5ccccc5n4Cc4ccccc4)C[C@@]4(O)[C@@H](C2)N(CC2CC2)CC[C@]314 [N-benzylnaltrindole] (0.833333 µM),0.148,102% (inactive)
NC(=O)c1ccc([N+](=O)[O-])cc1Cl [aklomide] (10 µM),-0.229,114% (inactive)
